In the library only some 19% were active in any assay of this set; here they are far more common.
KB-3-1 cytotox: kills parental KB-3-1 adenocarcinoma cells; KB-3-1 viability, CellTiter-Glo ATP luminescence, 72 h; Potency, µM (doses to about 46.1 µM), usual class: cytotoxic; 400,000 tested, 1.4% active; AID 1347075; further: nearly all actives have a fitted effect of over 60% in size
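Multi-concentration cytotoxicity screen in KB-3-1 cells grown in DMEM lacking phenol red with 10% FBS. After 72 h at 37 °C with compound, ATP-dependent luminescence was recorded.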
TDP1 cell CPT: DT40-hTDP1 cell growth loss with CPT; chicken DT40 Tdp1-/-;hTDP1 cells + 20 nM CPT, ATP luminescence, 48 h; Potency, µM (top dose mostly 46.2 µM), hits mostly inhibitors; 420,000 tested, 12% active; AID 686979; further: nearly all actives have a fitted effect of over 55% in size
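Cell growth measured by CellTiter-Glo luminescence after a minimum 48 h, 37 C compound exposure with 20 nM CPT in Tdp1-knockout DT40 cells stably expressing hTDP1, seeded 400/well; qHTS titration format.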
HT1080NT lethal: kills 2HG-producing HT-1080-NT fibrosarcoma cells; HT-1080-NT fibrosarcoma viability, CellTiter-Glo ATP luminescence, 48 h; Potency, µM (titrated, usually from 46.1 µM), hits mostly cytotoxic; 360,000 tested, 1.6% active; AID 686970;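 further: NT is the 2HG producing partner of a matched IDH1 knockdown line; nearly all actives have a fitted effect of over 55% in size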
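Viability by CellTiter-Glo luminescence after 48 h compound exposure at 37C of HT-1080-NT cells (750/well, RPMI, 5% FBS). % activity scaled between DMSO wells and medium-only wells, then curve-fitted and categorized by curve class.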
HT1080 IDH1KD tx: HT-1080 IDH1 knockdown cell toxicity (counter line); 360,000 tested, 2% active; HT-1080 IDH1 knockdown viability, ATP luminescence, 48 h; Potency, µM (series often up to 46.1 µM), usual class: cytotoxic; AID 686971
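CellTiter-Glo luminescence after 48 h compound exposure at 37 degrees C of IDH1-knockdown HT-1080 cells in 5% FBS RPMI. %Activity scaled between DMSO wells and cell-free media wells, with curves fitted and assigned curve classes.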
DT40 TDP1 no CPT: qHTS for Inhibitors of human tyrosyl-DNA phosphodiesterase 1 (TDP1): qHTS in cells in absence of CPT | AID 686978, 2013 | 420,000 tested, 15% active | DT40 Tdp1-/- hTDP1 cells, no CPT, ATP luminescence, 48 h | Potency, µM (titrated, usually from 46.2 µM), actives largely listed as inhibitors; further: nearly all actives have a fitted effect of over 55% in size
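Seeded 400 DT40-hTDP1 cells/well (vehicle DMSO, no 20 nM CPT); pinned compounds; ≥48 hr at 37 °C; CellTiter-Glo luminescence as viability measure.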
KB-V1 cytotox: KB-V1 MDR subline cytotoxicity. KB-V1 MDR cells viability, CellTiter-Glo, 72 h. Potency, µM (doses to about 46.1 µM), most hits filed as cytotoxic. 400,000 tested, 3.4% active. AID 1347076; further: nearly all actives have a fitted effect of over 60% in size
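Cytotoxicity toward P-gp-expressing KB-V1 cells was determined as loss of CellTiter-Glo luminescence after 72 h at 37 degrees C. Compounds were tested in quantitative HTS format across a concentration range, with curves fitted to normalized data.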
Each line names hits and unclear results; the compound was inactive in the other large screens. The call rests on the fitted dose curve; in most records, active means well fitted curve in the direction sought with a large enough effect; inconclusive means small, poorly fitted or top-dose-only effect, or another doubt; inactive means no such curve, though single readings can be large; an effect the other way counts as inactive or inconclusive.

COc1cc(CNc2ncnc3c2[nH]c2ccc(C)cc23)cc(OC)c1	TDP1 cell CPT inconclusive, DT40 TDP1 no CPT 21µM, KB-V1 cytotox inconclusive
CCNC(=O)NC(=O)CSc1ccc(S(=O)(=O)N(C)C2CCCCC2)cn1	TDP1 cell CPT inconclusive, KB-V1 cytotox 20.6µM
Cc1cccc(C(=O)N2CCN(c3ccc([N+](=O)[O-])c(NCc4ccco4)c3)CC2)c1	TDP1 cell CPT inconclusive, DT40 TDP1 no CPT 20.6µM
CCOC(=O)C1=C(C)N(c2ccccc2)C(=O)/C1=C\c1cccs1	TDP1 cell CPT inconclusive, DT40 TDP1 no CPT inconclusive, KB-V1 cytotox 18.4µM
Cc1c(NC(=O)CSc2nc(-c3ccco3)cc(C(F)(F)F)n2)c(=O)n(-c2ccccc2)n1C	TDP1 cell CPT inconclusive
CCCCCC/C=C/c1ccc(OC)c([C@H]2[C@H]3C=CC[C@@H](C)[C@@H]3C(=O)N2Cc2ccccc2)c1	KB-3-1 cytotox inconclusive, DT40 TDP1 no CPT inconclusive
CCOC(=O)COc1cccc2c(=O)n(CC(=O)NCc3ccccc3)ccc12	KB-3-1 cytotox 0.92µM, TDP1 cell CPT 1µM, HT1080NT lethal 0.52µM, HT1080 IDH1KD tx 0.46µM, DT40 TDP1 no CPT 0.65µM, KB-V1 cytotox 1.6µM
N#C/C(=C\C=C\c1ccccc1)C(=O)Nc1ccccc1	none
CCOC(=O)C1=C(C)NC(C)=C(C(=O)OCC)C1C(=O)OCC(=O)NCc1ccco1	DT40 TDP1 no CPT 20.6µM, KB-V1 cytotox inconclusive
Cc1cc2c(OCC(O)CNCc3ccco3)cccc2[nH]1 (stereo not drawn)	HT1080 IDH1KD tx inconclusive
COCCn1c(SCC(=O)Nc2ccc(NC(C)=O)cc2)nc2ccccc2c1=O	HT1080 IDH1KD tx inconclusive, DT40 TDP1 no CPT inconclusive
O=c1oc2ccccc2cc1-c1cn2cc(Cc3ccc(Cl)cc3)sc2n1	KB-3-1 cytotox inconclusive, TDP1 cell CPT 3.3µM, DT40 TDP1 no CPT 2.6µM, KB-V1 cytotox inconclusive (no result: HT1080NT lethal, HT1080 IDH1KD tx)
O=C(Nc1ccccc1)N1CCC2(CC1)CCN(C(=O)c1cccc(F)c1)CC2	DT40 TDP1 no CPT inconclusive (no result: KB-3-1 cytotox, HT1080NT lethal, HT1080 IDH1KD tx, KB-V1 cytotox)
Cc1[nH]n(-c2ccccc2)c(=O)c1N=Nc1ccccc1O	KB-3-1 cytotox 9.2µM, TDP1 cell CPT 0.517µM, HT1080NT lethal 14.6µM, HT1080 IDH1KD tx 9.2µM, DT40 TDP1 no CPT 0.411µM
CCOC(=O)c1ccccc1NC(=O)COC(=O)CSC(C)C(=O)Nc1cc(C)on1 (stereo not drawn)	none
CCCCNC(=S)N=Nc1c(O)n(Cc2ccccc2)c2ccccc12	TDP1 cell CPT 16.4µM, DT40 TDP1 no CPT 2.59µM
COCC(=O)N1CCC2(CC1)CN(Cc1ccc(C#N)cc1)C2	none (no result: KB-3-1 cytotox, HT1080NT lethal, HT1080 IDH1KD tx, KB-V1 cytotox)
Cc1ccccc1CNC(=O)c1sc2ncnc(N(C)C3CCCCC3)c2c1C	TDP1 cell CPT inconclusive, DT40 TDP1 no CPT 21µM, KB-V1 cytotox inconclusive (no result: HT1080NT lethal, HT1080 IDH1KD tx)
COCCn1c(SCC(=O)Nc2cccc(C(=O)OC)c2)nc2ccccc2c1=O	TDP1 cell CPT 20.6µM, DT40 TDP1 no CPT inconclusive
CCOCCCN(C)C1CCN(C(=O)c2oc3ccccc3c2NC(=O)c2ccc(F)cc2)CC1	TDP1 cell CPT inconclusive
COc1ccc(-c2c(=O)n(OCc3ccccn3)c3ccccc3[n+]2[O-])cc1OC	DT40 TDP1 no CPT inconclusive
Nc1c(C(=O)NCc2ccccc2)sc2nc(N3CCOCC3)c3c(c12)CCCC3	TDP1 cell CPT inconclusive, DT40 TDP1 no CPT 20.6µM
COC(=O)C1=C(C)N(c2ccc(Cl)cc2)/C(=C/c2cccs2)C1=O	TDP1 cell CPT inconclusive, DT40 TDP1 no CPT 13µM
O=C(C1CCCN(S(=O)(=O)c2cccc3nsnc23)C1)N1CCCCCC1 (stereo not drawn)	DT40 TDP1 no CPT inconclusive
O=C1[C@@H](Oc2ccccc2)[C@@H](c2ccncc2)N1c1ccccc1	TDP1 cell CPT inconclusive, HT1080NT lethal inconclusive, HT1080 IDH1KD tx 21µM, DT40 TDP1 no CPT 18µM
Cc1ccc2cc(CCNC(=O)c3ccc4c(c3)OCO4)c(=O)[nH]c2c1C	TDP1 cell CPT 20.6µM, DT40 TDP1 no CPT 14.6µM, KB-V1 cytotox inconclusive

High-throughput results from PubChem.
